# Source: PubChem BioAssay (NCATS)
# “And” between values parts separate entries of the source, which are not always exact repeats. Identical values can stand only once. A number with no mark means an inactive call. Results filed as inconclusive are left out. The source made the active and inactive calls. Unless noted, the call rests on the fitted dose curve; in most records, active means well fitted cell-killing curve with a large enough effect; inconclusive means small, poorly fitted or top-dose-only effect, or effect the other way; inactive means flat fitted curve, though single readings scatter.
# How the values were obtained:
# [1] = qHTS assay for cell viability of HEK293 cells (AID 743288); conditions: ATP luminescence (CellTiter-Glo), 18 h, stronger effect = lower value; further: on the % scale 0 is the no-effect control and ±100 the full control effect; nearly all actives have a fitted effect of over 50% in size
# Summary of the method: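 Quantitative high-throughput screen: compounds were pinned onto parental HEK293 cells (2,000 per well) after a minimum 5 h settling at 37 C, incubated 18 h at 37 C, and intracellular ATP measured by luciferase luminescence.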
# [2] = qHTS assay for cell viability of the p53RE-bla HCT-116 cell line (AID 743292); conditions: p53RE-bla HCT-116 viability, ATP luminescence, 16 h; series mostly up to 95 µM; further: nearly all actives have a fitted effect of over 55% in size; further: potency means the concentration at half of the fitted maximal effect
# Summary of the method: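 Readout: CellTiter-Glo luminescence after 30 min RT. Treatment: compounds in DMSO, 16 h, 37 C. Cells: CellSensor p53RE-bla HCT-116, 4,000/well, preincubated 5 h.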
# [3] = target: Nuclear receptor subfamily 1 group I member 2 (Rattus norvegicus) (UniProt Q9R1A7); assay: qHTS assay for small molecule activators of the rat pregnane X receptor (rPXR) signaling pathway (AID 651751; call rule not given here; further: 0% is about no effect); conditions: rPXR reporter cells, luciferase (One-Glo), 24 h
# [4] = qHTS assay for small molecule activators of the human pregnane X receptor (PXR) signaling pathway (AID 720659; call rule not given here; further: 0% is about no effect); conditions: DPX-2 HepG2 CYP3A4-luciferase, 24 h; series mostly up to 92.3 µM
# Chain of Nuclear receptor subfamily 1 group I member 2 (Rattus norvegicus) (Q9R1A7 whole entry, looked up): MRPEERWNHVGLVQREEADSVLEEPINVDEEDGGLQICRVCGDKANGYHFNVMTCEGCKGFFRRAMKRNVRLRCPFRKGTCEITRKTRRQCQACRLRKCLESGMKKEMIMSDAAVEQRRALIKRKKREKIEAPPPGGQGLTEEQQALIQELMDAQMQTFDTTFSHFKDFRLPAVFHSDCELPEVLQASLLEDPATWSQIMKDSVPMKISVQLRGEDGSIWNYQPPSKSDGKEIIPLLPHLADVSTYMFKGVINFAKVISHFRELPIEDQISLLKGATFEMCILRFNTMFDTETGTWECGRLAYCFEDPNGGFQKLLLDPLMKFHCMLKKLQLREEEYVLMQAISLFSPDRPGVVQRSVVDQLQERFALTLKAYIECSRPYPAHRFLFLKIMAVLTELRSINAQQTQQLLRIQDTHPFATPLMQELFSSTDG
Compound,max response [1],Potency [2],max response [3],outcome [4]
CCCCOCCOCCSC#N,5.15%,inactive,-2.98%,inactive
c1ccc(Nc2ccccc2)cc1,-6.24% and -7.97%,inactive,1.12% and -1.15%,inactive
CNC(=O)N(c1ccccc1)c1ccccc1,1.15%,inactive,1.74%,inactive
Cc1ccc(CO)cc1,9.52%,inactive,4.72%,inactive
CN(C)c1cccc(O)c1,-2.96%,inactive,1.23%,inactive
Nc1ccc(Cl)cc1[N+](=O)[O-],-4.72%,inactive,1.08%,inactive
O=C(O)c1c(Cl)cccc1Cl,-0.226%,inactive,-2.07%,inactive
CCC(C)(C)C(=O)O,-3.48%,inactive,5.04%,inactive
CC(C)=CCC/C(C)=C/C=O,-7.6% and -9.91%,inactive,-5.36% and -0.0145%,inactive
C=Cc1ccccn1,3.38%,inactive,2.42%,inactive
Cc1c(N)cccc1N,6.3%,inactive,3.73%,inactive
O=C(O)c1ccccc1C(=O)O,-4.91%,inactive,-4.53%,inactive
C=CC(=O)OCCCC,-0.0822%,inactive,6.31%,inactive
CC(=O)c1nccs1,-7.91%,inactive,8.24%,inactive
CCCCC(CC)CO (stereo unspecified),-2.63%,inactive,-2.06%,inactive
CC(=O)c1ccccc1[N+](=O)[O-],7.31%,inactive,1.69%,inactive
Cc1cc([N+](=O)[O-])ccc1N,-5.02%,inactive,2.26%,inactive
C=CCn1c(=O)n(CC=C)c(=O)n(CC=C)c1=O,8.26%,inactive,4.89%,inactive
CC(C)Nc1ccccc1,-1.42%,inactive,4.55%,inactive
O=c1[nH][nH]c(=O)c2cc([N+](=O)[O-])ccc12,-7.38%,inactive,-1.39%,inactive
CC(C)(C)OCC1CO1 (stereo unspecified),-0.898%,inactive,0.0184%,inactive
O=C1CCCCC1,-3.35%,inactive,2.79%,inactive
CCNS(=O)(=O)c1ccc(C)cc1,-4.78%,inactive,2.12%,inactive
Cc1ccc(C)c(N)c1,-4.96%,inactive,-4.19%,inactive
NC(=O)/N=N/C(N)=O,1.54%,inactive,-0.787%,inactive

Compound,max response [1],Potency [2],max response [3],outcome [4]
CCCCCNCCCCC,0.935% and 1.64%,inactive,7.61% and 1.33%,inactive
CNc1ccc([N+](=O)[O-])cc1,0.311%,inactive,8.26%,inactive
c1ccsc1,6.51%,inactive,-1.04%,inactive
FC(F)(F)c1cccc(Cl)c1,-5.31%,inactive,-6.22%,inactive
C=Cc1ccc(C=C)cc1,-2.33%,inactive,-2.76%,inactive
CCCC(C)CO (stereo unspecified),-5.68%,inactive,0.794%,inactive
Nc1c(Cl)cc(Cl)cc1Cl,-2.95%,inactive,-2.23%,inactive
[O-]/[N+](=N\O)c1ccccc1,-16.3%,inactive,-1.54%,inactive
CCCCCCC=O,5.62%,inactive,-7.57%,inactive
Cc1cccc2ccccc12,1.12%,inactive,3.98%,inactive
CCOc1cc(OCC)c(C(C)=O)cc1OCC,0.327%,inactive,,
N#CCc1ccccc1[N+](=O)[O-],-6.51%,inactive,8.31%,
COc1ccc(N=[N+]([O-])c2ccc(OC)cc2)cc1,-5.78%,inactive,,
CCCCC(=O)N(C)C,-5.96%,inactive,-1.49%,inactive
S=C([S-])NCCNC(=S)[S-].[Zn+2],1.36% and -44.1% and -10.7%,inactive,-5.53% and -7.82% and -4.11%,
C=C(C)C(=O)OCC(C)C,2.75%,inactive,5.41%,inactive
C=C(C)C1CC=C(C)C(OC(C)=O)C1 (stereo unspecified),1.89%,inactive,,inactive
OCCO,-10.8%,inactive,,
CCC(=O)/C=C/C1C(C)=CCCC1(C)C (stereo unspecified),0.395%,inactive,,
CCNc1cc(O)ccc1C,2.21%,inactive,-2.12%,
COCCOC(=O)c1ccccc1C(=O)OCCOC,-2.4%,inactive,-0.386%,
Nc1nc(CC(=O)O)cs1,-0.757%,inactive,-3.19%,inactive
CCN(CC)c1cccc(O)c1,-2.87%,inactive,3.46%,
Cc1ccc(S(=O)(=O)NC2CCCCC2)cc1,-5.72%,inactive,,
CC(=O)OCc1ccco1,,inactive,-1.61%,inactive

Compound,max response [1],Potency [2],max response [3],outcome [4]
Cc1ccc2c(c1[N+](=O)[O-])C(=O)c1ccccc1C2=O,,inactive,5.79%,
C=CCCCCCCC=C,3%,inactive,,
CC(C)(C)c1ccc(OCC2CO2)cc1 (stereo unspecified),3.48%,inactive,,
Cc1ccc(C)c([N+](=O)[O-])c1,4.94%,inactive,-1.78%,inactive
Cc1ccc2cccnc2c1,6.13%,inactive,-2.67%,
BrC/C=C/CBr,-11%,inactive,-0.603%,
N#CC1(O)CCCCC1,1.77%,inactive,2.59%,
O=C(O)CN(CC(=O)O)CC(=O)O,8.87% and -10.3% and 10.6%,inactive,,inactive
CC(=O)OC(C)=O,3.19%,inactive,5.82%,inactive
CC1=C(/C=C/C(C)=C/C=C/C(C)=C\C=O)C(C)(C)CCC1,-22%,44.7 µM (active),,
Clc1cc(Cl)cc(Cl)c1,-3.91%,inactive,,inactive
Cc1cc(C2(c3cc(C)c(O)cc3C)OS(=O)(=O)c3ccccc32)c(C)cc1O,-2.41%,inactive,-3.33%,
CCC(C)O (stereo unspecified),5.18%,inactive,,
O=C(O)c1ccc(CO)o1,11.8%,inactive,,inactive
O=Cc1c(Cl)cccc1Cl,-9.95%,inactive,8%,
C[C@@H]1CC2(OC3C[C@@]4(C)C5=CC[C@H]6C(C)(C)C(O[C@@H]7OC[C@@H](O)[C@H](O)[C@H]7O)CC[C@@]67C[C@@]57CC[C@]4(C)C31)OC(O)C1(C)OC21 (stereo partly specified),-9.95%,inactive,,inactive
Nc1cccc2c(=O)[nH][nH]c(=O)c12,0.895%,inactive,,
COc1ccc(N)c(OC)c1,1.67%,inactive,,
Nc1cccc(C(F)(F)F)c1,-2.53% and -9.98%,inactive,-1.26% and 1.53%,
Nc1cccc(S(=O)(=O)O)c1,0.367%,inactive,7.17%,
Cc1ccc2nc(-c3ccc(N)cc3)sc2c1S(=O)(=O)O,-7.88%,inactive,,
CSCCC=O,1.22%,inactive,4.33%,
CCN(C(=O)N(CC)c1ccccc1)c1ccccc1,-19.1%,inactive,-2.68%,
CC#N,-9.36%,inactive,,inactive
Nc1nc(-c2ccccc2)cs1,0.545%,inactive,,
